# The panel holds about 83,000 compounds, 20% with a hit somewhere; the sample as a whole holds those more often.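 Cells were grown in 96-well plates and exposed to the test compound at a single concentration for 48 hours; results are reported as percent growth, with values below 10 considered active.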 Values without a mark were called inactive. Calls of active or inactive are those of the source.
# Experiments:
# Assay in all cases: NCI-60 one-dose screen, 48 h (100 = growth as untreated, 0 = no growth, -100 = all killed)
# Details in all cases: 10 µM unless noted
# NCI-H23 lung = tested on: NCI-H23 lung
# NCI-H226 lung = tested on: NCI-H226 lung
# NCI-H322M lung = tested on: NCI-H322M lung
# HOP-62 NSCLC = tested on: HOP-62 NSCLC
# NCI-H460 lung = tested on: NCI-H460 lung
# HOP-92 NSCLC = tested on: HOP-92 NSCLC
# NCI-H522 lung = tested on: NCI-H522 lung
# A549/ATCC NSCLC = tested on: A549/ATCC NSCLC
# 786-0 renal = tested on: 786-0 renal
# COLO 205 colon = tested on: COLO 205 colon
# DU-145 prostate = tested on: DU-145 prostate
# K-562 leukemia = tested on: K-562 leukemia
# MALME-3M melanoma = tested on: MALME-3M melanoma
# MDA-MB-231 breast = tested on: MDA-MB-231 breast
# RXF 393 renal = tested on: RXF 393 renal
# SF-268 CNS = tested on: SF-268 CNS
# SF-295 CNS = tested on: SF-295 CNS
# SF-539 CNS = tested on: SF-539 CNS
# UACC-257 melanoma = tested on: UACC-257 melanoma
# M14 melanoma = tested on: M14 melanoma
SMILES,growth (NCI-H23 lung),growth (NCI-H226 lung),growth (NCI-H322M lung),growth (HOP-62 NSCLC),growth (NCI-H460 lung),growth (HOP-92 NSCLC),growth (NCI-H522 lung),growth (A549/ATCC NSCLC),growth (786-0 renal),growth (COLO 205 colon),growth (DU-145 prostate),growth (K-562 leukemia),growth (MALME-3M melanoma),growth (MDA-MB-231 breast),growth (RXF 393 renal),growth (SF-268 CNS),growth (SF-295 CNS),growth (SF-539 CNS),growth (UACC-257 melanoma),growth (M14 melanoma)
O=C1CCC(C(=O)N/N=C/c2cc(F)ccc2F)N1 (stereo not given),95.3%,99.2%,99.7%,103%,101%,95.4%,93.7%,97.6%,103%,110%,110%,97.1%,95.1%,111%,108%,97.2%,99.5%,101%,103%,104%
CCOC(=O)C(CCN(C)C)c1ccccc1 (stereo not given),94.4%,90.3%,91.9%,88.8%,105%,78.8%,84.5%,91.8%,98.1%,116%,105%,107%,96%,99%,90.4%,90%,101%,96.2%,94.2%,106%
COc1cc(/C=C/C(=O)c2cc(OC)c(OC)c(OC)c2)ccc1Oc1nc2c(c(=O)n(C)c(=O)n2C)n1C,-51.1% (active),-35.4% (active),0% (active),-40.8% (active),-5.25% (active),3.39% (active),-68.7% (active),-13.2% (active),-87.4% (active),-77% (active),7.64% (active),10.2%,-26.8% (active),9.39% (active),-89.4% (active),11.9%,-10.1% (active),-24.9% (active),40.8%,-28.5% (active)
O=C(NCc1ccc(Cn2c(=O)sn(-c3ccccc3)c2=O)cc1)OCc1ccc2cccc(O)c2n1,-67.4% (active),35.6%,67.4%,-58.2% (active),27.2%,-65.3% (active),-53.5% (active),-27.3% (active),-87.7% (active),-57.4% (active),-91.7% (active),-9.02% (active),-68.7% (active),-45.7% (active),-94.3% (active),-46.2% (active),50.2%,-91.7% (active),-25% (active),-64.2% (active)
Cc1cccc(-c2nc(C(C)C)sc2-c2ccnc(NCCCNS(=O)(=O)c3ccc(Cl)cc3)c2)c1,84.9%,81.4%,95.1%,91.6%,70.1%,83.1%,55.4%,74.8%,76.3%,60.8%,78.2%,30.5%,99.9%,76.5%,103%,67.4%,80.7%,84.2%,113%,82.2%
COc1ccc(-c2nc3ccc(C)cc3c3c2c(=O)n(C)c(=O)n3C)cc1OC,98.8%,108%,118%,112%,112%,99.2%,107%,89.9%,103%,109%,108%,107%,111%,102%,99.2%,100%,91.3%,108%,114%,109%
COc1cc(/C=C/C(=O)c2cccc(-n3cc(-c4ccc(Cl)cc4)[nH]c3=O)c2)ccc1O,97.5%,101%,92.6%,130%,93.7%,56.9%,23.4%,77.3%,84.3%,124%,78.1%,17.9%,87.8%,86%,23.7%,71.7%,76.7%,84.2%,68%,85.8%
CCOc1ccc(/C=C/C(=O)c2cccc(OCCCOc3cccc(C(=O)/C=C/c4ccc(OCC)cc4)c3)c2)cc1,83.9%,73.8%,84.5%,107%,65.4%,91.6%,74%,85.4%,100%,116%,82.8%,69.9%,100%,83.3%,105%,85.3%,76.4%,110%,82.7%,69%
